Laboratory results as given in PubChem BioAssay (NCI).
Compounds without any hit were thinned out: in the full panel of roughly 83,000, 20% have a hit.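 Method: cells in 96-well plates; compound added at one concentration; 48 h incubation; percent growth measured; values under 10 scored active.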 Unmarked numbers belong to inactive results. Active and inactive are the calls of the source.

Each molecule was assayed on MOLT-4 leukemia (assay: NCI-60 one-dose screen, 48 h (100 = growth as untreated, 0 = no growth, -100 = all killed)). Details: 10 µM unless noted.
In the case of `C#C[C@]1(O)CC[C@H]2[C@@H]3CC=C4c5sc(Nc6cccc(C)n6)nc5CC[C@]4(C)[C@H]3CC[C@@]21C`, the growth was -25.2% (active). For `Clc1ccc(-c2csc(N/N=C/c3nc4ccccc4n3C3CC3)n2)cc1`, the growth was 98.2%. With `O=C(NNc1nc2cc(F)c(F)cc2n2cccc12)c1ccncn1` the growth was 8.93% (active). With `CCn1c2ccc(/C=N/NS(=O)(=O)CCN(C)C)cc2c2cc(/C=N/NS(=O)(=O)CCN(C)C)ccc21` the growth was 103%. `COc1ccc(-c2nnc(/N=C3/C(=O)Nc4ccc(Br)cc43)o2)cc1` showed a growth of 96.1%. With `O=C(CCCCCCN1CC(=O)N2[C@@H](c3ccc(Cl)c(F)c3)c3[nH]c4ccccc4c3C[C@H]2C1=O)NO` the growth was 45.3%. `O=C(N/N=C\c1ccc(Cl)cc1)c1ccc2nc(-c3ccc(Br)cc3)[nH]c2c1` gave a growth of 11.6%. In the case of `O=C1CSC(=O)N1Cc1cc2ccccc2nc1Cl`, the growth was 102%. `CCCCSc1nnc(-c2ccc(-c3ccc(Cl)cc3)nc2C)o1` was tested, and the growth was 96.3%. `COc1ccc(/C=N\NC(=O)c2ccc3nc(-c4ccc(Br)cc4)[nH]c3c2)cc1` gave a growth of 61.9%. `NS(=O)(=O)c1ccc(Nc2nc(N/N=C/c3ccc([N+](=O)[O-])cc3)nc(Nc3ccccc3)n2)cc1` gave a growth of 11.9%. For `COc1cc(NC2=C(Cl)C(=O)c3nc(C)ccc3C2=O)cc(OC)c1`, the growth was 8.29% (active). In the case of `Cc1ccc(/C=C/CC(=O)Nc2ccc(C(=O)Nc3ccc(F)cc3N)cc2)cn1`, the growth was 45.1%. In the case of `O=C(c1ccc(O)cc1)[C@@H]1[C@@H]2CCCN2[C@@]2(C(=O)N(C(=O)c3ccc(F)cc3)c3ccccc32)[C@H]1c1ccc(F)cc1`, the growth was 68%. Molecule `COc1ccc(S(=O)(=O)n2cc(C=O)c3ccccc32)c(OC)c1` has a growth of 29.2%. For `C#C[C@]1(O)CC[C@H]2[C@@H]3CC=C4c5sc(Nc6cc(Cl)ccn6)nc5CC[C@]4(C)[C@H]3CC[C@@]21C`, the growth was 4.35% (active). `N#C/C(=C\c1ccc2ccccc2c1)C(=O)Nc1sc2c(c1C#N)CCC2` gave a growth of 101%. In the case of `CN1CCN(Cc2ccc(NC(=O)c3cncc(C#Cc4cnc5ccc(O[C@H]6CCOC6)nn45)c3)cc2C(F)(F)F)CC1`, the growth was -1.92% (active). Molecule `C/C=C/C=C1\C[C@H]2CO[C@H](O2)C1=O` has a growth of 90.4%. Work on `O=C(NNc1nc2cc(F)cc(F)c2n2cccc12)c1ncccn1` yielded a growth of 13%. Molecule `C#CCOc1ccc(/C=N/Nc2nc(-c3cc(Cl)ccc3Cl)cs2)cc1` has a growth of 86.3%. Work on `COc1ccc(-c2nc(SCC(C)C)nc(N/N=C\c3cccc([N+](=O)[O-])c3)c2C#N)cc1` yielded a growth of 75.1%. With `CNC(=O)c1cc(Oc2ccc3nc(NC(=O)c4ccc(CN5CCN(C)CC5)c(C(F)(F)F)c4)sc3c2)ccn1` the growth was 39.2%. `C#C[C@]1(O)CC[C@H]2[C@@H]3CC=C4c5sc(Nc6ccc(OC)nc6)nc5CC[C@]4(C)[C@H]3CC[C@@]21C` was tested, and the growth was 3.4% (active). With `O=C1Nc2ccc(Br)cc2/C1=N\c1nnc(-c2ccc(Cl)cc2)o1` the growth was 36.6%. `CC(C)c1nn(-c2ccccc2)c(N2CCCCC2)c1/C=N/NC(N)=S` gave a growth of 83.6%. Molecule `COc1cc(/C=C/C(=O)c2ccc(N3CCN(C)CC3)cc2)ccc1F` has a growth of 88.5%. With `CC1CCN(S(=O)(=O)c2ncsc2-c2ccccc2)CC1` the growth was 66.7%. With `O=C1[C@@H]2Cc3c([nH]c4ccccc34)[C@H](c3c(Cl)cccc3Cl)N2C(=O)CN1C1CCN(Cc2ccccc2)CC1` the growth was 12.8%. In the case of `C#C[C@]1(O)CC[C@H]2[C@@H]3CC=C4c5sc(Nc6ccncc6)nc5CC[C@]4(C)[C@H]3CC[C@@]21C`, the growth was -18.3% (active). `C#CCOc1ccc(/C=N/Nc2nc(-c3cc4cc(Br)cc(Br)c4oc3=O)cs2)cc1` was tested, and the growth was 62.8%. In the case of `O=C1c2c(c3c4cccnc4[nH]c3c3ccc4ccccc4c23)C(=O)N1CCN1CCCCC1`, the growth was 6.84% (active). Molecule `NS(=O)(=O)Oc1ccc2nc(Nc3ccc(F)c(F)c3)ccc2c1` has a growth of 67%. With `Cc1ccc(-c2csc(N/N=C/c3nc4ccccc4n3C3CC3)n2)cc1` the growth was 37.3%. `O=C1c2c(c3c4cc(Br)ccc4[nH]c3c3ccc4ccccc4c23)C(=O)N1CCN1CCCCC1` was tested, and the growth was -1.44% (active). With `Cc1cnc2nc(NN)[nH]n12` the growth was 102%. With `O=C(NCCCCCCNC(=O)c1c2c(nc3ccccc13)-c1cccnc1SC2)c1c2c(nc3ccccc13)-c1cccnc1SC2` the growth was 88.1%. `COc1cc(/C=N/n2cnc3oc(-c4ccccc4)cc3c2=N)cc(CN2CCCC2)c1O` was tested, and the growth was 6.5% (active). With `C#C[C@]1(O)CC[C@H]2[C@@H]3CC=C4c5sc(Nc6cccc(Cl)n6)nc5CC[C@]4(C)[C@H]3CC[C@@]21C` the growth was -15.9% (active).
